The values below come from PMC5540273 (PLoS ONE, 2017).

Conditions in all cases: concentration: 1 μM, replicates: in singlicate; n = 1
The subject of assay [1] is HIPK2.
Assay [2] relates to HIPK3.
For assay [3], the system named is HIPK4.
The subject of assay [4] is HPK1.
Assay [5] relates to HUNK.
For assay [6], the system named is ICK.
Assay [7] has as its system IGF1R.
For assay [8], the system named is T1, IKK-alpha.
T1 construct: gene CHUK

For assay [9], the system named is T2, IKK-beta.
T2 construct: gene IKBKB

Assay [10] concerns T3, IKK-epsilon.
T3 construct: gene IKBKE
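Also: KINOMEscan kinase panel screen.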

Turning to `CC(=O)Nc1n[nH]c2ncc(-c3ccccc3)cc12` [SB-548492], the “%Inh” value in assay [1] is on record as 48%; in assay [2], 34%; in assay [3], 7%; in [4] it was 23%; in assay [5], 24%; in [6] it was 28%. Moreover, the “%Inh” value in assay [7] is reported as 10%; in assay [8] it was 0%; in assay [9] it was 22%; in assay [10] it was 0%.

Take `Cn1ccc2ncnc(Oc3ccc(NC(=O)Nc4cccnc4)c(Cl)c3)c21`: the “%Inh” value in [1] is recorded as 4%; in [2], 0%; in [3], 6%; in [4] it was 11%; in [5], 24%; in assay [6], 0%. Also, the “%Inh” value in assay [7] came out at 16%; in assay [8], 13%; in [9], 10%; in [10], 0%.

For `O=C(Nc1ccccc1F)NC1CCN(c2ccnc(Nc3ccc(F)cc3)n2)C1` (centres unmarked) [GSK1379722], the “%Inh” value worked out at 0% in [1]; 10% in assay [2]; 0% in assay [3]; 42% in [4]; 24% in [5]; 100% in assay [6]. Besides, the “%Inh” value in assay [7] came out at 100%; in [8], 24%; in assay [9] it was 23%; in assay [10] it was 0%.

With `Cl.c1ccc(Cn2ccc3cc(Nc4ncnc5ccccc45)ccc32)cc1` [GW275568], the “%Inh” value in [1] is 0%; in [2], 9%; in assay [3], 0%; in [4], 31%; in [5], 3%; in assay [6] it was 0%. For the same compound, the “%Inh” value came out at 0% in [7], 0% in assay [8], 0% in assay [9] and 24% in [10].

`Cl.Fc1ccccc1COc1ccc(Nc2ncnc3ccc(-c4nnc(C(F)(F)F)o4)cc23)cc1Cl` [GW424170]: the “%Inh” value came out at 0% in assay [1]; 0% in assay [2]; 0% in [3]; 20% in assay [4]; 3% in assay [5]; 0% in assay [6]. The “%Inh” value in [7] amounted to 11%; in [8] it was 0%; in assay [9], 0%; in assay [10], 0%.

As for `CC(C)N1CCC(n2cnc(-c3ccc(F)cc3)c2-c2ccnc(N)n2)CC1` [SB-223132], the “%Inh” value came out at 0% in assay [1]; 0% in assay [2]; 11% in assay [3]; 0% in [4]; 0% in assay [5]; 0% in [6]. In addition, the “%Inh” value in [7], in [8], in assay [9] and in assay [10] was 0% throughout.

On to `Cc1ccc(O)cc1Nc1cc(C(F)(F)F)nc2ccc(-c3ccncc3)cc12` [GW630823], for which the “%Inh” value in assay [1] was found to be 0%; in [2], 0%; in [3] it was 9%; in assay [4] it was 0%; in assay [5] it was 3%; in [6] it was 0%. Further, the “%Inh” value is on record as 5% in [7], 0% in assay [8], 0% in assay [9] and 0% in [10].

As for `CNc1nccc(-c2c(-c3ccc(F)cc3)ncn2CCCN2CCOCC2)n1` [SB-222516], the “%Inh” value in [1] was 0%; in assay [2], 0%; in [3], 0%; in assay [4], 0%; in assay [5], 39%; in [6] it was 37%. Moreover, the “%Inh” value was determined as 2% in assay [7], 0% in assay [8], 0% in assay [9] and 0% in assay [10].

Turning to `Nc1nccc2scc(-c3ccc4c(c3)CCN4C(=O)Cc3cc(F)ccc3F)c12` [GSK2587663], the “%Inh” value in assay [1] is 0%; in [2], 6%; in [3], 0%; in assay [4], 28%; in assay [5] it was 14%; in [6], 0%. Also, the “%Inh” value is recorded as 13% in assay [7], 5% in [8], 0% in [9] and 5% in assay [10].

With `Fc1ccc(-c2ncn(CCCNCc3ccccc3)c2-c2ccncc2)cc1`, the “%Inh” value is on record as 23% in assay [1]; 45% in assay [2]; 0% in assay [3]; 8% in [4]; 7% in assay [5]; 12% in [6]. Also, the “%Inh” value stood at 4% in assay [7], 0% in [8], 9% in assay [9] and 10% in assay [10].

Regarding `COc1ccc(Nc2nccc(N3CCC(NC(=O)c4cccc(NC(C)=O)c4)C3)n2)cc1` (centres unmarked) [GSK1379732], the “%Inh” value is recorded as 13% in assay [1]; 0% in assay [2]; 0% in assay [3]; 43% in assay [4]; 28% in [5]; 0% in assay [6]. The “%Inh” value was found to be 0% in assay [7], 0% in assay [8], 0% in assay [9] and 19% in [10].

For `Fc1cccc(COc2ccc(Nc3ncnc4cc[nH]c34)cc2Cl)c1`, the “%Inh” value is reported as 27% in assay [1]; 40% in assay [2]; 9% in assay [3]; 0% in assay [4]; 8% in assay [5]; 5% in [6]. Besides, the “%Inh” value turned out to be 5% in [7], 5% in assay [8], 23% in [9] and 39% in assay [10].

For `Cl.Cl.c1ccc(-c2cc3ccncc3cc2OC2CCNCC2)cc1` [GSK1122999], the “%Inh” value was 0% in [1]; 20% in assay [2]; 0% in assay [3]; 51% in [4]; 27% in [5]; 0% in assay [6]. Also, the “%Inh” value in [7] came out at 0%; in [8] it was 72%; in assay [9], 98.7%; in [10] it was 9%.

On to `Nc1nc(-c2ccc3c(N)n[nH]c3c2)cc(N2CCCCC2)n1` [GSK2228768], for which the “%Inh” value in assay [1] came out at 0%; in assay [2], 0%; in assay [3], 0%; in assay [4], 32%; in assay [5] it was 0%; in assay [6], 0%. In addition, the “%Inh” value in assay [7] is recorded as 0%; in assay [8], 0%; in assay [9], 0%; in [10], 29%.

With `COc1cc2c(Nc3cccc(NC(=O)c4ccccc4)c3)ncnc2cc1OCCCN1CCOCC1` [GSK223810], the “%Inh” value in [1] worked out at 0%; in assay [2], 0%; in assay [3] it was 7%; in assay [4], 55%; in assay [5], 0%; in assay [6] it was 0%. The “%Inh” value is 0% in [7], 0% in assay [8], 0% in assay [9] and 19% in assay [10].

On to `O=C(CCO)NCCn1ccc2ncnc(Nc3ccc(Oc4cccc(C(F)(F)F)c4)c(Cl)c3)c21`, for which the “%Inh” value in assay [1] amounted to 0%; in [2], 0%; in assay [3], 0%; in assay [4], 7%; in [5] it was 0%; in assay [6] it was 0%. Besides, the “%Inh” value in [7], in assay [8], in assay [9] and in assay [10] was 0% throughout.

For the compound `Cc1cc(N2CCC(NS(=O)(=O)c3ccc(F)cc3)CC2)nc(Nc2cccc(C#N)c2)n1.O=C(O)C(F)(F)F` [GSK1653537], the “%Inh” value in [1] worked out at 47%; in assay [2], 0%; in assay [3] it was 0%; in [4], 43%; in [5] it was 25%; in assay [6], 0%. The “%Inh” value amounted to 0% in assay [7], 12% in assay [8], 2% in [9] and 7% in assay [10].
